Reference: PMC7862700, “An all-to-all approach to the identification of sequence-specific readers for epigenetic DNA modifications on cytosine”

Tests used:
Test in all cases: DAPPL (digital affinity profiling via proximity ligation, sequencing); 10 mM Tris-HCl pH 7.5, 50 mM NaCl, 1 mM DTT, 4% glycerol, room temperature, 30 min; GST-TFs on glutathione beads, 16-mer random dsDNA library, 0.1% formaldehyde crosslink after washing; high values mean tight binding
Details in all cases: protein: recombinant; tags: N-terminal GST; dsDNA, one strand shown
ELK1 = molecular target: T1, ELK1 (Homo sapiens, UniProt P19419 1-428)
T1 sequence: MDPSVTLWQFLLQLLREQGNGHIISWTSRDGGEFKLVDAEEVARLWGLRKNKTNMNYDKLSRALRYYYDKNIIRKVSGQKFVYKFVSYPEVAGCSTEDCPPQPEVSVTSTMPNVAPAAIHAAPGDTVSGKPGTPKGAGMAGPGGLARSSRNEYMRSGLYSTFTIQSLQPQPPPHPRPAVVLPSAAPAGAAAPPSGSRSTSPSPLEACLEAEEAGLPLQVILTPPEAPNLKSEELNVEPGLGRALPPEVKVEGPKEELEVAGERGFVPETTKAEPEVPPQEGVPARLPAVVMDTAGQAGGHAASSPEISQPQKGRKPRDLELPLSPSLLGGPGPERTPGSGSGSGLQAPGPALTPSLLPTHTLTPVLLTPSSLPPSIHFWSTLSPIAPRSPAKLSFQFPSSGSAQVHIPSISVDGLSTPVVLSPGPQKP
Method in brief: (§1)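 Sequencing on an Illumina NextSeq500 followed washing, crosslinking with 0.1% formaldehyde, proximity ligation (BsaI/T4 ligase, 1 h, 37 °C) and PCR amplification of pools that had been incubated for 30 min at room temperature with 200 nmole of a random double-stranded 16-mer DNA library in Tris/NaCl/DTT/glycerol buffer. Each pool held DNA-barcoded human transcription factors, expressed in yeast as GST fusions and captured on glutathione beads, plus a tag-only sample. Binding signal is a hexamer's read frequency for a factor divided by its frequency in the tag-only sample.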

GABPA = molecular target: T2, GABPA (Homo sapiens, UniProt Q06546 1-454)
T2 sequence: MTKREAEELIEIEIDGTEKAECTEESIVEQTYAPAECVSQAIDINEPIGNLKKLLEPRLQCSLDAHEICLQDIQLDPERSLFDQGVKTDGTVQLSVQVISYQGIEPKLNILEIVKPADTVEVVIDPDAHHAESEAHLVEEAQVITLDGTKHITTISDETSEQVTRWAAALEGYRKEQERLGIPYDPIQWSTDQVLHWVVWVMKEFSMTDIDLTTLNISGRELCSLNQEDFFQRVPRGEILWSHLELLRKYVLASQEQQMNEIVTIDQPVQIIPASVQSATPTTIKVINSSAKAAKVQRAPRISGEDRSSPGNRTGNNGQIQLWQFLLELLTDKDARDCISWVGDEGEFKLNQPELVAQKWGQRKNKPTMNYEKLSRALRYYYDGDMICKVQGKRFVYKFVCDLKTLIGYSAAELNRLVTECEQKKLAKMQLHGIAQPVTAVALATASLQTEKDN
Method in brief: as §1

ELF1 = ELF1 (Homo sapiens, UniProt P32519 1-619)
ELF1, sequence (P32519 whole entry): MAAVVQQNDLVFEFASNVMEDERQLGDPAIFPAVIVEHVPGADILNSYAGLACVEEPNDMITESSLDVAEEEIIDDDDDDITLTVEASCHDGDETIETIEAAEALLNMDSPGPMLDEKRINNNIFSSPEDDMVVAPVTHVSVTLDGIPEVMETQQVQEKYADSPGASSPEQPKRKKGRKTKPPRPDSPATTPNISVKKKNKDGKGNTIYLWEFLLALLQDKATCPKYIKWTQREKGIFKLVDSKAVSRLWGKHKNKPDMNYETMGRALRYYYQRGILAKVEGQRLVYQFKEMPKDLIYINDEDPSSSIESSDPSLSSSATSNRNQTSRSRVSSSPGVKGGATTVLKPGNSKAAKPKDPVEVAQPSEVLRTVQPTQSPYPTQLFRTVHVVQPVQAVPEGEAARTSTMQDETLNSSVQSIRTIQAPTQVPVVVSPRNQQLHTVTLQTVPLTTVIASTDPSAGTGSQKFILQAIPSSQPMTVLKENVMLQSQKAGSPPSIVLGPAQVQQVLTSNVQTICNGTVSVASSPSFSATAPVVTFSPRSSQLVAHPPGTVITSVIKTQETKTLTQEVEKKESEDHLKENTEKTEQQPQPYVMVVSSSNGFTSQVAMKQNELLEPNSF
Method in brief: as §1

ELK3 = molecular target: T3, ELK3 (Homo sapiens, UniProt P41970 1-407)
T3 sequence: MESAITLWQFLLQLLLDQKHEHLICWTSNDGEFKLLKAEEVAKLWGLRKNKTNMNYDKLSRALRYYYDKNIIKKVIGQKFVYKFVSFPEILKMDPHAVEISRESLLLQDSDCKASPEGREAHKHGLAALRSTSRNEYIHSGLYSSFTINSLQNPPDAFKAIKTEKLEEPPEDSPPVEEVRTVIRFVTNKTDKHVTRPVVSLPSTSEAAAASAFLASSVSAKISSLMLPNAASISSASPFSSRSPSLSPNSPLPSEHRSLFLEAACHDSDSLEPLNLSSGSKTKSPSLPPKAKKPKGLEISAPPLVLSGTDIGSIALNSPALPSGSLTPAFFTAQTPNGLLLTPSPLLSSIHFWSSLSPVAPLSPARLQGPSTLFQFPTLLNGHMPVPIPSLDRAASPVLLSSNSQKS
Method in brief: as §1

FEV = molecular target: T4, FEV (Homo sapiens, UniProt Q99581 1-238)
T4 sequence: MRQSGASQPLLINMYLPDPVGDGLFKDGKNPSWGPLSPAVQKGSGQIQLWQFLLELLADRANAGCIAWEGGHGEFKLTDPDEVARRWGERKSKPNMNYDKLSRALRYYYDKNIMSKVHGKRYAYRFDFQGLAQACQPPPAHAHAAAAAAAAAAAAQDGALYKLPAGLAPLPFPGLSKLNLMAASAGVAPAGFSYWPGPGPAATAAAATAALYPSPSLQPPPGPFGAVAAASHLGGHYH
Method in brief: as §1

ELF4 = ELF4 (Homo sapiens, UniProt Q99607 1-663)
ELF4, sequence (Q99607 whole entry): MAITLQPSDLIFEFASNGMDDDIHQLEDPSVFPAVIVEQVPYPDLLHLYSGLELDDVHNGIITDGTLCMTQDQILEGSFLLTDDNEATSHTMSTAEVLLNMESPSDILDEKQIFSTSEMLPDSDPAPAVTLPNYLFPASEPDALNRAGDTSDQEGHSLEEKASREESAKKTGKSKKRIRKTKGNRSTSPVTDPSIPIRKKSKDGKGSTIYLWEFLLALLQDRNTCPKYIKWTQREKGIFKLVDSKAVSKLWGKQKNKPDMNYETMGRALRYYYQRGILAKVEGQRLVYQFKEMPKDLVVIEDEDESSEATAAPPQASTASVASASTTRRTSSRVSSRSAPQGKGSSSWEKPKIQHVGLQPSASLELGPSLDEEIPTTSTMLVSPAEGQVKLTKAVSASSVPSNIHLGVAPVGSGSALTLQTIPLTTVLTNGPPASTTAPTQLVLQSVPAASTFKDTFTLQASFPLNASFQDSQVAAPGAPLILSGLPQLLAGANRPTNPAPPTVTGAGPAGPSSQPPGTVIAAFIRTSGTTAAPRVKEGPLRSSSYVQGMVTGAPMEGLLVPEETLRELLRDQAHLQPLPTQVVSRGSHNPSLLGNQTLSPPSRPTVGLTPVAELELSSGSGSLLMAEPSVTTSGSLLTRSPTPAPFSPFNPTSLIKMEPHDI
Method in brief: as §1

ELF3 = molecular target: T5, ELF3 (Homo sapiens, UniProt P78545 1-371)
T5 sequence: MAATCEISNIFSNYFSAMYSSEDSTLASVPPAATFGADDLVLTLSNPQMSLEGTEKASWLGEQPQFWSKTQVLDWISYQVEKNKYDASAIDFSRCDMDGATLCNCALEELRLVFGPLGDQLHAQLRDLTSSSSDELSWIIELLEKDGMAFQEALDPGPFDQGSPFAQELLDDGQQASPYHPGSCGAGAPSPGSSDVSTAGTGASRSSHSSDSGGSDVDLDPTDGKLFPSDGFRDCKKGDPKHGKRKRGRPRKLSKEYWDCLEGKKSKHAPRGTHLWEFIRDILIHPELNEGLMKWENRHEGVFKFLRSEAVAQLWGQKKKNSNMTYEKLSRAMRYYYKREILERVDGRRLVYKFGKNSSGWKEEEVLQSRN
Method in brief: as §1

ETV1 = ETV1 (Homo sapiens, UniProt P50549 1-477)
ETV1, sequence (P50549 whole entry): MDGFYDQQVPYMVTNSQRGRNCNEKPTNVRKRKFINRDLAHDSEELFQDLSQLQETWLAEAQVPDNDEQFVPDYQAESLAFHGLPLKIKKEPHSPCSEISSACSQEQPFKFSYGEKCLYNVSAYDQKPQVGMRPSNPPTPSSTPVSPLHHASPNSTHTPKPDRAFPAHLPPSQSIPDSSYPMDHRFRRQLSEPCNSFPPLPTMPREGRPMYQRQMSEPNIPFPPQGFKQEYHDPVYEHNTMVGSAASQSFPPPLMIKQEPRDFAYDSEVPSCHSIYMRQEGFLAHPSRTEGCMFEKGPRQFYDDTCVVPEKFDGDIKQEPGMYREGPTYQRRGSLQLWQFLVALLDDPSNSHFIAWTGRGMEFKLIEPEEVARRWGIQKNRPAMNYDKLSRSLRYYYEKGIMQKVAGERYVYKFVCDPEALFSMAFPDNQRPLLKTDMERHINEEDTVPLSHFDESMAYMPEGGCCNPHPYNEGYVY
Method in brief: as §1

ERF = molecular target: T6, ERF (Homo sapiens, UniProt P50548 1-548)
T6 sequence: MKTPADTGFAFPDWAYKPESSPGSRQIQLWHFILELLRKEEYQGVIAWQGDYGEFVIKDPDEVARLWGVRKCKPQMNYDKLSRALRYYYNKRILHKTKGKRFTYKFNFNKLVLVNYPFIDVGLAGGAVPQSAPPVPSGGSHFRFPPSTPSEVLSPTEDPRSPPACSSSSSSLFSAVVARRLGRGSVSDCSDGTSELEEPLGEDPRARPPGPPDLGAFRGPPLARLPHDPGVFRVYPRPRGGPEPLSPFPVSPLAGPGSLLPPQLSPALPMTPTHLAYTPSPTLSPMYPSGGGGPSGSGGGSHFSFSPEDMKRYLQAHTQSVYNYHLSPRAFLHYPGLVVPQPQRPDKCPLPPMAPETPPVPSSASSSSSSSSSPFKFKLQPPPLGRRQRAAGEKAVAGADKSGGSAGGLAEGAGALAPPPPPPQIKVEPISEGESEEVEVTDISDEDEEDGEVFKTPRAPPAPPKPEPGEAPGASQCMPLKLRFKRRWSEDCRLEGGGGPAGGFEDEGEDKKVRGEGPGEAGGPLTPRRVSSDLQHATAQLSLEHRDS
Method in brief: as §1

ETV3L = molecular target: T7, ETV3L (Homo sapiens, UniProt Q6ZN32 1-361)
T7 sequence: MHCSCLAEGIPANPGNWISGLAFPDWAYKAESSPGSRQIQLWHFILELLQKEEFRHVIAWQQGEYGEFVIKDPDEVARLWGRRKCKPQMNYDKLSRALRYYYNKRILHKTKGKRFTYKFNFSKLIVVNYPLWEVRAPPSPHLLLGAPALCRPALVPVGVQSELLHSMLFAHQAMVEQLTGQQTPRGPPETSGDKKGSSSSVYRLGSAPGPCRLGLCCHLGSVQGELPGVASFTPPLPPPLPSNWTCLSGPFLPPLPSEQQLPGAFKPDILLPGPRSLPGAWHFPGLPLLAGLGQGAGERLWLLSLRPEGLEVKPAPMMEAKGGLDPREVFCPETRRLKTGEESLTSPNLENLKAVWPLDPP
Method in brief: as §1

ELK4 = molecular target: T8, ELK4 (Homo sapiens, UniProt P28324-2 1-405)
T8 sequence: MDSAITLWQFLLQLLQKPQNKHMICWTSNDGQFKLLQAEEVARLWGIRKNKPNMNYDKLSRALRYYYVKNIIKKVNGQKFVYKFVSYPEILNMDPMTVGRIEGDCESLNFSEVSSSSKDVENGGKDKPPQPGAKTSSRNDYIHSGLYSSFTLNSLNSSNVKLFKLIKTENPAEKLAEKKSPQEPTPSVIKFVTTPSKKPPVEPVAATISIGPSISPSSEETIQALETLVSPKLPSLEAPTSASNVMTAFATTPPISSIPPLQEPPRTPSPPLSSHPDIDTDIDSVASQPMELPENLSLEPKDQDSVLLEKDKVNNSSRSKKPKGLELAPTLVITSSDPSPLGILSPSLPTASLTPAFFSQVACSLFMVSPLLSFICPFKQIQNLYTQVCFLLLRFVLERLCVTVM
Method in brief: as §1

ERG = molecular target: T9, ERG (Homo sapiens, UniProt P11308 1-479)
T9 sequence: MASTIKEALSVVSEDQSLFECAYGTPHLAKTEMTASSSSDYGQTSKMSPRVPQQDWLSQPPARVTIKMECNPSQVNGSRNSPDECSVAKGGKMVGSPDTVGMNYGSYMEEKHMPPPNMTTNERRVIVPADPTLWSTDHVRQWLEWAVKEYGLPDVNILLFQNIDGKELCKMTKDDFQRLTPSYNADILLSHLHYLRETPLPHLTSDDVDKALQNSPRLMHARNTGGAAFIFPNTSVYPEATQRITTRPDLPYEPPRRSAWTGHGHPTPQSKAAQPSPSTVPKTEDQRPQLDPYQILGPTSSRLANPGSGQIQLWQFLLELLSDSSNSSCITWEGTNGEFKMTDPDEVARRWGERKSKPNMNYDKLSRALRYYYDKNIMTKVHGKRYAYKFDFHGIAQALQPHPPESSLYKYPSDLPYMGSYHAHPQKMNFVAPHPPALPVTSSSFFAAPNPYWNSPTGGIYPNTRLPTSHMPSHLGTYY
Method in brief: as §1

SPIB = SPIB (Homo sapiens, UniProt Q01892 1-262)
SPIB, sequence (Q01892 whole entry): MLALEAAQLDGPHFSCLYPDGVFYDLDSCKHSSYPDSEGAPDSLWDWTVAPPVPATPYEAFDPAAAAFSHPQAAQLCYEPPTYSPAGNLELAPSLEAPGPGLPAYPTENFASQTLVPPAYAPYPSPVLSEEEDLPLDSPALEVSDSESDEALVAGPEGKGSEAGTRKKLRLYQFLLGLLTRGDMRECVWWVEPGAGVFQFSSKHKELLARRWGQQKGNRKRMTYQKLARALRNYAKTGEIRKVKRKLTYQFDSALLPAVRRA
Method in brief: as §1

SPDEF = molecular target: T10, SPDEF (Homo sapiens, UniProt O95238 1-335)
T10 sequence: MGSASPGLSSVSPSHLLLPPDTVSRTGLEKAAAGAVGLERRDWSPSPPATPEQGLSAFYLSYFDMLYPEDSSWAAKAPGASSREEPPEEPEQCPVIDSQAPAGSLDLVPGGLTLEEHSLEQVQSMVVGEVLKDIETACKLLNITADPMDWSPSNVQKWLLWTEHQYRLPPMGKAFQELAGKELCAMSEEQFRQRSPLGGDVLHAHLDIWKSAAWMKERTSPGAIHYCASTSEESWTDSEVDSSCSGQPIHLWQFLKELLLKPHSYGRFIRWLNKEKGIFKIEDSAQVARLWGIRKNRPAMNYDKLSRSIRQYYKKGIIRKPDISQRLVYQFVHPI
Method in brief: as §1

ETV3 = molecular target: T11, ETV3 (Homo sapiens, UniProt P41162-2 1-143)
T11 sequence: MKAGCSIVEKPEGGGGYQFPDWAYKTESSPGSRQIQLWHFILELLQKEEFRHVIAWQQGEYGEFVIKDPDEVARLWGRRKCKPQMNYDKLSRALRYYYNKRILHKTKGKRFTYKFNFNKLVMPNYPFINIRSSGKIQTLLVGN
Method in brief: as §1

ETV6 = ETV6 (Homo sapiens, UniProt P41212 1-452)
ETV6, sequence (P41212 whole entry): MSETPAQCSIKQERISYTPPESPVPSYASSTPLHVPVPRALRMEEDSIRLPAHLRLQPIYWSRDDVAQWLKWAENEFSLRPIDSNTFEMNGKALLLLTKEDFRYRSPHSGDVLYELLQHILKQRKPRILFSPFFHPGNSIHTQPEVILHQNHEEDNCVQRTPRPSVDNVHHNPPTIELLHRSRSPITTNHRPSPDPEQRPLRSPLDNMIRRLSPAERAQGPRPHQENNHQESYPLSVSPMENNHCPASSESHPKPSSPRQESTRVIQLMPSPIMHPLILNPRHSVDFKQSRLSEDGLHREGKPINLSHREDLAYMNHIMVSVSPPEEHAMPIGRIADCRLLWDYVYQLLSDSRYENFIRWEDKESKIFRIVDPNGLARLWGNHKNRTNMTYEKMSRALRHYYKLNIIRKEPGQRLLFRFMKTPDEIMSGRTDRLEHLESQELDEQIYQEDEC
Method in brief: as §1

| Sequence | binding signal (ELK1) | binding signal (GABPA) | binding signal (ELF1) | binding signal (ELK3) | binding signal (FEV) | binding signal (ELF4) | binding signal (ELF3) | binding signal (ETV1) | binding signal (ERF) | binding signal (ETV3L) | binding signal (ELK4) | binding signal (ERG) | binding signal (SPIB) | binding signal (SPDEF) | binding signal (ETV3) | binding signal (ETV6) |
| --- | --- | --- | --- | --- | --- | --- | --- | --- | --- | --- | --- | --- | --- | --- | --- | --- |
| CATCAA | 1.01 fold enrichment (6-mer frequency, TF over GST control) | 1.03 fold enrichment (6-mer frequency, TF over GST control) | 1.03 fold enrichment (6-mer frequency, TF over GST control) | 1.07 fold enrichment (6-mer frequency, TF over GST control) | 1 fold enrichment (6-mer frequency, TF over GST control) | 1.05 fold enrichment (6-mer frequency, TF over GST control) | 1.03 fold enrichment (6-mer frequency, TF over GST control) | 1.01 fold enrichment (6-mer frequency, TF over GST control) | 1.02 fold enrichment (6-mer frequency, TF over GST control) | 1.08 fold enrichment (6-mer frequency, TF over GST control) |  |  |  |  |  |  |
| ACAGTT |  |  |  |  |  |  |  |  |  |  | 1.02 fold enrichment (6-mer frequency, TF over GST control) |  |  |  |  |  |
| CACCTG | 1.06 fold enrichment (6-mer frequency, TF over GST control) | 1.01 fold enrichment (6-mer frequency, TF over GST control) | 1.09 fold enrichment (6-mer frequency, TF over GST control) |  |  | 1.08 fold enrichment (6-mer frequency, TF over GST control) | 1.05 fold enrichment (6-mer frequency, TF over GST control) |  | 1.07 fold enrichment (6-mer frequency, TF over GST control) | 1.05 fold enrichment (6-mer frequency, TF over GST control) | 1.09 fold enrichment (6-mer frequency, TF over GST control) | 1.06 fold enrichment (6-mer frequency, TF over GST control) | 1.03 fold enrichment (6-mer frequency, TF over GST control) | 1.07 fold enrichment (6-mer frequency, TF over GST control) | 1.03 fold enrichment (6-mer frequency, TF over GST control) | 1.06 fold enrichment (6-mer frequency, TF over GST control) |
